Tests used:
Assay in all cases: PBM binding z-score (relative to random genomic background probes); higher = stronger binding; sequences stand for … in GC…GCGATTGACAGCGTAGAATGAAGG
[1] = tested on: FXR:RXRa (NR concentration 270 nM, RXRa partner concentration 90 nM)
Method in brief: (§1)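 Probes were double-stranded and carried 34-nt variable regions with direct-repeat seeds, single-nucleotide variants, half-site ablations and random human genomic background sequences, printed on custom Agilent 4×180K protein-binding microarrays. Arrays were incubated 1 h with ligand-free nuclear receptor dimers in PBS pH 7.4, 2% milk, 0.02% Triton X-100, 1 mM DTT, 0.2 mg/mL BSA and 0.4 mg/ml salmon testes DNA. Antibodies against each partner (one per run) detected binding, and scanned fluorescence was regression-normalized. Binding z-scores use the random background probes as reference.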

[2] = tested on: LXRa:RXRa (NR concentration 270 nM, RXRa partner concentration 90 nM)
Method in brief: as §1

[3] = tested on: LXRa homodimer (NR concentration 270 nM)
Method in brief: as §1

[4] = tested on: LXRb:RXRa (NR concentration 270 nM, RXRa partner concentration 90 nM)
Method in brief: as §1

[5] = tested on: LXRb homodimer (NR concentration 270 nM)
Method in brief: as §1

[6] = tested on: PPARa:RXRa (NR concentration 270 nM, RXRa partner concentration 90 nM)
Method in brief: as §1

[7] = tested on: PPARg:RXRa (NR concentration 180 nM, RXRa partner concentration 90 nM)
Method in brief: as §1

[8] = tested on: PPARg:RXRa 270nM:90nM, anti-RXR (NR concentration 270 nM, RXRa partner concentration 90 nM)
Method in brief: as §1

[9] = tested on: PPARg:RXRa 30nM:10nM, anti-RXR (NR concentration 30 nM, RXRa partner concentration 10 nM)
Method in brief: as §1

[10] = tested on: PPARg:RXRa 90nM:30nM, anti-RXR (NR concentration 90 nM, RXRa partner concentration 30 nM)
Method in brief: as §1

[11] = tested on: PPARg:RXRa DBDmut IVT, anti-RXR (DBD mutation: RXRa K156A/R161A, NR concentration 270 nM, RXRa partner concentration 90 nM)
Method in brief: as §1

[12] = tested on: PPARg:RXRa IVT, anti-PPARg (NR concentration 270 nM, RXRa partner concentration 90 nM)
Method in brief: as §1

[13] = tested on: PPARg DBDmut:RXRa IVT, anti-PPARg (DBD mutation: PPARg1 K132A/R137A, NR concentration 270 nM, RXRa partner concentration 90 nM)
Method in brief: as §1

[14] = tested on: PPARg DBDmut IVT, anti-PPARg (DBD mutation: PPARg1 K132A/R137A, NR concentration 270 nM)
Method in brief: as §1

[15] = tested on: PPARg homodimer (NR concentration 180 nM)
Method in brief: as §1

[16] = tested on: PXR:RXRa (NR concentration 270 nM, RXRa partner concentration 90 nM)
Method in brief: as §1

[17] = tested on: PXR homodimer (NR concentration 270 nM)
Method in brief: as §1

[18] = tested on: RARa:RXR (NR concentration 270 nM, RXRa partner concentration 90 nM)
Method in brief: as §1

[19] = tested on: RARa homodimer (NR concentration 270 nM)
Method in brief: as §1

[20] = tested on: RARb:RXRa (NR concentration 270 nM, RXRa partner concentration 90 nM)
Method in brief: as §1

| Sequence | PBM binding z-score [1] | PBM binding z-score [2] | PBM binding z-score [3] | PBM binding z-score [4] | PBM binding z-score [5] | PBM binding z-score [6] | PBM binding z-score [7] | PBM binding z-score [8] | PBM binding z-score [9] | PBM binding z-score [10] | PBM binding z-score [11] | PBM binding z-score [12] | PBM binding z-score [13] | PBM binding z-score [14] | PBM binding z-score [15] | PBM binding z-score [16] | PBM binding z-score [17] | PBM binding z-score [18] | PBM binding z-score [19] | PBM binding z-score [20] |
| --- | --- | --- | --- | --- | --- | --- | --- | --- | --- | --- | --- | --- | --- | --- | --- | --- | --- | --- | --- | --- |
| AGTCAAAGTTCATCTACGTAACGTAAGATATGCT | 6.79 | 6.21 | 5.33 | 3.97 | 1.6 | 4.77 | 6.55 | 6.3 | 3.58 | 5.65 | 0.41 | 2.74 | 1.46 | 1.88 | 2.94 | 4.96 | 4.87 | 3.51 | 1.69 | 4.85 |
| CAGCCTAGGTCTGGGCCAGTATAGGAGGAACGTT | -0.847 | -0.864 | -0.89 | -1.05 | -1.28 | -0.798 | -0.286 | -0.953 | -0.869 | -0.961 | -0.647 | -0.716 | -1.17 | -1.97 | -0.842 | -0.944 | -0.644 | -0.724 | -0.886 | -0.54 |
| AGAATGAGGTGACCAAAGATCAGGGAAACGCTTG | 0.916 | 0.957 | -0.26 | 0.478 | -0.291 | 2.24 | 2.48 | 2.2 | 0.478 | 1.46 | 4.37 | 4.21 | 0.497 | 0.08 | 0.216 | 0.534 | -0.16 | 0.899 | -0.253 | 1.3 |
| CGAACTAGGTCATCCAGGGCAGTGAATACATTGA | 4.8 | 3.06 | 0.45 | 2.11 | -0.0808 | 5.08 | 7.91 | 6.54 | 4.15 | 5.95 | 8.06 | 8.48 | 5.35 | 1.78 | 2.66 | 2.66 | 1.95 | 2.47 | 0.454 | 4.29 |
| GCTCGGCGGACAAGGTCAGAGCTTTGTCCGTAGA | 1.19 | 1.42 | -0.598 | 0.784 | -1.28 | 2.03 | -0.519 | 0.435 | -0.807 | -0.297 | -0.55 | 0.128 | -1.6 | -1.83 | -0.129 | 1.55 | -0.547 | 1.95 | -0.932 | 2.81 |
| CCTAGTTGGTCAGGAGGACACACACCGGATATGA | 0.321 | 0.0708 | 0.61 | 0.0444 | 0.0185 | 0.000867 | 1.08 | 0.072 | -0.0757 | -0.0104 | 0.664 | 1.14 | -0.182 | 0.142 | 0.859 | -0.126 | 0.473 | 0.228 | 1.7 | 1.4 |
| CATACAGGGTCAGCTACGCCAGAGTAGGGACGGC | 4.39 | 3.1 | 0.0565 | 2.3 | 0.562 | 4.28 | 3.26 | 3.22 | 0.875 | 2.03 | 1.11 | 2.35 | 0.652 | 1.25 | 1.54 | 2.22 | -0.0173 | 3.27 | 0.771 | 3.99 |
| GCTAGCCGGCCATTTGGGTCACTCAATGACGGGC | 0.14 | -0.0989 | -0.475 | -0.0153 | -0.65 | 1.12 | 0.338 | 0.0131 | -0.633 | -0.159 | 0.149 | 1.18 | -0.74 | -1.42 | -0.135 | 0.15 | -0.217 | 0.452 | -1.3 | 1.19 |
| ATCGAAATGTCGAGGTGAGTATAGAGAAAGGGAA | 0.0498 | -0.124 | -0.716 | -0.253 | -0.363 | 0.204 | 0.315 | 0.0336 | 0.162 | 0.363 | -0.755 | 0.414 | 0.309 | 0.489 | -0.704 | -0.204 | -0.513 | 0.129 | -0.696 | 0.538 |
| CGAACTAGGTCATTGACAGGACACTGAATAGTAA | 4.3 | 3 | 0.64 | 2.25 | 0.377 | 4.54 | 7.31 | 6.14 | 3.7 | 5.66 | 8.02 | 7.96 | 2 | 1.46 | 2.02 | 1.66 | 0.493 | 2.18 | 0.218 | 3.69 |
| TCAGACAGGTGAAGGTAACTCCGGTACGCAGTCG | 0.787 | 2.08 | -0.352 | 0.966 | -0.314 | 1.21 | 0.509 | 2.09 | 3.78 | 2.96 | 2.59 | 1.09 | -0.276 | -0.342 | 0.498 | 0.475 | -0.04 | 0.651 | 0.0905 | 1.1 |
| AGTCAAAGTTCACTAGGTAATGTAAGATTCAGCT | 4.99 | 4.85 | 2.91 | 3.07 | 0.939 | 4.58 | 7.06 | 6.01 | 3.43 | 5.25 | 2.34 | 4.44 | 1.59 | 2.13 | 2.35 | 4.01 | 2.75 | 3.26 | 1.29 | 4.78 |
| CCTGCTAGGTCTTGGTCAGCTAATCTACAGTATG | -0.4 | -0.437 | -0.451 | -0.509 | -0.639 | -0.469 | -0.371 | -0.599 | -0.683 | -0.872 | 0.846 | -0.117 | -0.408 | -1.03 | -0.24 | -0.552 | -0.561 | -0.0179 | -1.02 | 0.537 |
| AGAATGAGGTTAAAATCAGGGAAACAGAATACAT | 2.65 | 2.59 | 0.234 | 2.08 | 0.345 | 3.69 | 2.3 | 2.46 | 0.879 | 1.7 | 2.34 | 2.5 | 0.82 | 1.18 | 0.858 | 1.17 | 0.655 | 1.9 | 0.961 | 1.59 |

— the supplement of paper PMC6555819
